# Results: the supplement of paper PMC6555819
# What was measured:
# Assay in all cases: PBM binding z-score (relative to random genomic background probes); higher = stronger binding; sequences stand for … in GC…GCGATTGACAGCGTAGAATGAAGG
# [1] = tested on: FXR:RXRa (NR concentration 270 nM, RXRa partner concentration 90 nM)
# Method in brief: (§1)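 Regression normalization was applied to scanned fluorescence from custom Agilent 4×180K protein-binding microarrays. Before scanning, arrays were incubated 1 h with ligand-free nuclear receptor dimers, and binding was detected with antibodies against each partner (one per run). Binding z-scores use the random background probes as reference.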
# [2] = tested on: LXRa:RXRa (NR concentration 270 nM, RXRa partner concentration 90 nM)
# Method in brief: as §1
# [3] = tested on: LXRa homodimer (NR concentration 270 nM)
# Method in brief: as §1
# [4] = tested on: LXRb:RXRa (NR concentration 270 nM, RXRa partner concentration 90 nM)
# Method in brief: as §1
# [5] = tested on: LXRb homodimer (NR concentration 270 nM)
# Method in brief: as §1
# [6] = tested on: PPARa:RXRa (NR concentration 270 nM, RXRa partner concentration 90 nM)
# Method in brief: as §1
# [7] = tested on: PPARg:RXRa (NR concentration 180 nM, RXRa partner concentration 90 nM)
# Method in brief: as §1
# [8] = tested on: PPARg:RXRa 270nM:90nM, anti-RXR (NR concentration 270 nM, RXRa partner concentration 90 nM)
# Method in brief: as §1
# [9] = tested on: PPARg:RXRa 30nM:10nM, anti-RXR (NR concentration 30 nM, RXRa partner concentration 10 nM)
# Method in brief: as §1
# [10] = tested on: PPARg:RXRa 90nM:30nM, anti-RXR (NR concentration 90 nM, RXRa partner concentration 30 nM)
# Method in brief: as §1
# [11] = tested on: PPARg:RXRa DBDmut IVT, anti-RXR (DBD mutation: RXRa K156A/R161A, NR concentration 270 nM, RXRa partner concentration 90 nM)
# Method in brief: as §1
# [12] = tested on: PPARg:RXRa IVT, anti-PPARg (NR concentration 270 nM, RXRa partner concentration 90 nM)
# Method in brief: as §1
# [13] = tested on: PPARg DBDmut:RXRa IVT, anti-PPARg (DBD mutation: PPARg1 K132A/R137A, NR concentration 270 nM, RXRa partner concentration 90 nM)
# Method in brief: as §1
# [14] = tested on: PPARg DBDmut IVT, anti-PPARg (DBD mutation: PPARg1 K132A/R137A, NR concentration 270 nM)
# Method in brief: as §1
# [15] = tested on: PPARg homodimer (NR concentration 180 nM)
# Method in brief: as §1
# [16] = tested on: PXR:RXRa (NR concentration 270 nM, RXRa partner concentration 90 nM)
# Method in brief: as §1
# [17] = tested on: PXR homodimer (NR concentration 270 nM)
# Method in brief: as §1
# [18] = tested on: RARa:RXR (NR concentration 270 nM, RXRa partner concentration 90 nM)
# Method in brief: as §1
# [19] = tested on: RARa homodimer (NR concentration 270 nM)
# Method in brief: as §1
# [20] = tested on: RARb:RXRa (NR concentration 270 nM, RXRa partner concentration 90 nM)
# Method in brief: as §1
Sequence,PBM binding z-score [1],PBM binding z-score [2],PBM binding z-score [3],PBM binding z-score [4],PBM binding z-score [5],PBM binding z-score [6],PBM binding z-score [7],PBM binding z-score [8],PBM binding z-score [9],PBM binding z-score [10],PBM binding z-score [11],PBM binding z-score [12],PBM binding z-score [13],PBM binding z-score [14],PBM binding z-score [15],PBM binding z-score [16],PBM binding z-score [17],PBM binding z-score [18],PBM binding z-score [19],PBM binding z-score [20]
TCATATACGTAAACAGGTGAAAGTCCGTAAGTTA,1.15,1.2,0.468,1.33,0.615,1.75,1.14,2.99,4.45,3.61,2.72,1.26,1.21,1.05,1.24,1.19,0.801,1.68,1.67,0.855
CCAGACAGGTGAAAGGTAATTCAGTCTGGTACGC,0.605,0.764,-0.068,0.645,-0.433,3.29,5.24,5.83,4.2,5.95,2.07,2.63,-0.0152,-0.567,1.43,0.676,-0.138,1.49,0.566,0.958
AATCAAAGTTCACTAGGTAACGTAAGATTCAGCT,4.99,5.49,4.91,3.21,1.43,4.48,5.39,4.91,2.47,3.92,2.41,4.17,1.22,1.64,2.31,3.75,2,2.5,1.15,4.72
TCTCGGAGGACACGATAGGTCAGAGCTCGACATC,1.07,1.92,0.208,0.643,-0.585,1.5,0.595,1.43,2.09,1.52,1.4,0.606,-0.736,-0.55,0.932,0.843,-0.337,1.59,-0.7,2.66
AGAACGAGGGCAATGAGCTGATAGCACGGGTGGC,0.394,0.368,-0.433,-0.35,-0.559,1.4,1.29,0.822,-0.0771,0.27,3.25,2.14,0.548,-0.351,-0.0817,0.131,0.0255,0.176,-0.301,2
CCTATTAGTTGACCATGAGGGCAACCGAAGCTCG,1.01,0.684,0.747,0.619,0.6,0.652,0.438,0.373,-0.175,0.282,0.64,0.77,0.542,0.384,1.98,1.48,1.48,1.37,1.39,1.52
TCTTGTAGATCAAGCAGGTTAAGAATGCCTGAGT,0.16,0.304,-0.202,0.114,-0.543,0.658,-0.22,1.1,2.61,1.83,1.49,0.313,-0.142,0.577,-0.335,0.291,-0.153,0.248,-0.193,0.0521
ATATGTAGGTTACATCCGGGTTATTCAGGCTATG,0.937,3.18,0.529,1.71,0.53,3.59,5.15,4.27,2,3.64,7.44,7.16,4.04,2.37,3.3,1.2,0.531,1.57,0.67,1.35
ATCTCTAGGTAACGTTCAGTGAAAGATCGATAGA,0.596,0.51,-0.179,0.297,0.462,0.836,0.58,0.792,0.317,0.669,3.29,2.87,1.78,1.73,0.504,0.0439,0.0107,0.445,0.865,0.556
AGAACGAGGGCAATGATTTGATAGCACGGGTGGC,0.321,0.43,-0.337,0.168,-0.65,1.41,1.57,0.787,0.29,0.557,3.4,2.89,0.782,0.14,0.437,0.447,0.328,0.36,0.605,1.95
TCTCGGAGGACGCGAAAGGTCAGAGCTCGACATC,2.41,3.21,1.27,2.37,-0.501,3.2,1.67,3.46,2.47,3.21,0.887,0.996,1.57,0.428,2.2,3.7,0.0066,4.09,0.692,3.89
CCGAGTAGGTTATGGGGCCTTCAGGCAACGGTGA,0.0359,0.107,-0.191,0.353,-0.362,1.33,1.43,2.56,0.26,1.58,3.11,2.85,-0.856,-1.59,0.629,-0.268,-0.427,0.0801,0.0148,0.668
TGAAAGAGGTTATAAGATCAGGGAACGTTGCAAA,2.03,1.91,-0.395,1.33,-0.331,2.91,1.11,1.46,0.81,1.12,-0.304,0.748,-0.617,0.266,0.0455,0.781,-0.571,1.59,-0.227,1.56
GCTAGCAGGCTATTTGGGTCACTCAATGACGGGC,0.127,0.137,-0.259,0.255,-0.646,2.16,1.11,1.36,-0.338,0.706,3.1,3.87,-0.208,-0.897,0.28,0.435,-0.454,1.01,-0.508,1.27
